Screening results from PubChem.
Shiga toxin inh: A qHTS for Small Molecule Inhibitors of Shiga Toxin | inhibition, % at 38.7 µM | hit rate 9.2% among 290,000 | Vero cells, Shiga toxin protein synthesis inhibition reporter; in the data active = inhibition mostly above about 28%, no sharp cut-off; inactive = mostly below about 43%; note: 0% is about no effect
Pf growth 48h: Primary qHTS for delayed death inhibitors of the malarial parasite plastid, 48 hour incubation; P. falciparum luciferase growth in erythrocytes, 48 h; Potency, µM (doses to about 28.7 µM), inactives show top-dose activity change, negative = inhibition, actives largely listed as inhibitors; hit rate 5.9% among 310,000; AID 504832, 2011; note: potency is the fitted concentration of half-maximal effect; % is set by controls: 0 for no effect and ±100 for the full control effect
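A one-generation exposure of luciferase-tagged malaria parasites in RPMI 1640/Albumax erythrocyte culture, 37 C and 5% CO2. Inhibition is inferred from decreased luminescence after adding detection reagent.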
HCV inh: qHTS Assay for Inhibitors of Hepatitis C Virus (HCV) | AID 651820, 2012 | Potency, µM (doses to about 41.8 µM), for inactives: top-dose activity change, negative = inhibition, actives largely listed as inhibitors | Huh7.5.1 HCVcc-Cre infection, luciferase reporter, 44 h | hit rate 3.4% among 340,000; note: potency is the fitted concentration of half-maximal effect; % is set by controls: 0 for no effect and ±100 for the full control effect
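Seed cells (1,000/well) for 4 h; treat with compound and infect with HCVcc-Cre, moi about 0.5. Incubate 44 h, then detect luciferase activity.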
Pf growth 96h: Primary qHTS for delayed death inhibitors of the malarial parasite plastid, 96 hour incubation. P. falciparum luciferase reporter growth, 96 h. AID 504834, 2011. hit rate 6.9% among 320,000. Potency, µM (highest dose often 28.7 µM), inactives show at the highest dose activity change, negative = inhibition, hits mostly inhibitors; note: potency is the fitted concentration of half-maximal effect; % is set by controls: 0 for no effect and ±100 for the full control effect
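Parasite growth measured via integrated firefly luciferase reporter in P. falciparum. Infected erythrocytes at 2% hematocrit, 0.05% parasitemia final were treated 96 hours at 37 C under 5% CO2, and luminescence was read.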
AMA1 RON2 block: qHTS for Inhibitors of AMA1-RON; Towards Development of Antimalarial Drug Lead: Primary Screen; hit rate 0.2% among 360,000; AlphaScreen AMA1-biotinylated RON2 peptide binding; Plasmodium falciparum AMA1 (3D7) - RON2 peptide interaction; Potency, µM (highest dose often 58.2 µM), without a hit: at the highest dose activity change, negative = inhibition, usual class: inhibitors;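 note: potency is the fitted concentration of half-maximal effect; 0% = vehicle wells and -100% = peptide control; nearly all actives have a fitted effect of over 45% in size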
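AMA1 (3D7) with his tag at 25 nM final met compounds first, then biotinylated RON2 peptide at 25 nM; detection used donor plus acceptor beads, 10 µg/mL apiece, read by AlphaScreen after 30 min at room temperature.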
Cycloheximide cs: Cycloheximide Counterscreen for Small Molecule Inhibitors of Shiga Toxin; max response, %; hit rate 12% among 300,000; cell reporter, cycloheximide protein synthesis inhibition counterscreen; AID 2314, 2010; in the data active = max response mostly above about 13%, no sharp cut-off; inactive = mostly below about 14%; note: read at 38.3 µM for the half of the compounds with a filed dose; 0% is about no effect
* hit, by the source's call; ? = inconclusive; / = not tested or not shown; + = active, no number; [ ] = another dose, or the depositor's remark. Compounds with a hit are over-represented: about 21% of the library has one in this group of screens. Unless noted, calls come from the whole dose curve; as a rule, active = well fitted curve in the direction sought with a large enough effect; inconclusive = small, poorly fitted or top-dose-only effect, or another doubt; inactive = no such curve, though single readings can be large; an effect the other way counts as inactive or inconclusive.

SMILES	Shiga toxin inh	Pf growth 48h	HCV inh	Pf growth 96h	AMA1 RON2 block	Cycloheximide cs
CC(C)CNC(=S)N1CCN(C(c2ccccc2)c2ccccc2)CC1	7.7	?	0.5%	2.08µM*	-21.6%	-5.2
COc1ccc(Nc2nc(-c3ccccc3)nc3ccccc23)c(OC)c1	13.2	?	2µM*	?	51.9%	-1.0
Cn1cc(CN2CCCC(C(=O)Nc3cccc(-c4cc5ccccc5[nH]4)c3)C2)cn1 (centres undefined)	-11.4	?	7.08µM*	81.3%	-29.0%	-1.1
CC1(C)CC(=O)c2sc(NS(C)(=O)=O)nc2C1	-3.5	0.1%	16.7%	5.1%	-8.8%	-3.7
COc1cc(SC)ccc1C(=O)Nc1cc(C)c(OCC(=O)N2CCOCC2)c(C)c1	6.3	16.4%	/	?	-4.5%	9.9
O=C(O)c1ccc(S(=O)(=O)N[C@H](Cc2ccc(O)cc2)C(=O)O)cc1	16.1	4.3%	/	8.7%	/	-6.7
COc1ccc(-c2noc(CSc3nc(N)cc(=O)[nH]3)n2)cc1	32.5	73.2%	25.1µM*	53.3%	2.1%	8.0*
Cc1cnc(C(=O)OCC(=O)NCc2ccc(Cl)cc2)cn1	/	/	15.6%	/	8.5%	/
CCn1nnnc1SCC(=O)Nc1nc2ccccc2s1	9.8	16.7%	25.5%	-11.8%	-7.8%	21.4*
COC(=O)[C@@]1(Sc2ccc(C)cc2)CC(=O)N[C@@H]1c1ccco1	/	/	/	/	-15.1%	/
Cc1cccc(-n2ccnc2CN2CCN(C3CCCC3)C(CCO)C2)c1 (centres undefined)	-1.5	-14.0%	14.7%	6.57µM*	-1.7%	5.1
CC1CCCCN1C(=O)CSc1nnc(-c2c[nH]c3ccccc23)o1 (centres undefined)	74.8	?	?	-26.3%	-7.9%	27.8*
CCN(CC)c1ccc(N=Cc2c(O)n(CCc3ccc(OC)c(OC)c3)c(=O)[nH]c2=O)cc1	7.0	7.38µM*	15.6%	10.4µM*	-12.3%[2.32 µM]	11.3
Cc1ccc(-c2ccc(C(=O)O)[nH]2)cc1	38.3	30.5%	17.1%	6.57µM*	-7.0%	20.2
COc1ccc(Nc2nc(NCCCN3CCOCC3)nc(N)c2[N+](=O)[O-])cc1	-10.8	?	-15.6%	?	-7.9%	1.0
CC1CC(C)CN(S(=O)(=O)c2ccc3c(c2)CC(C)N3C(=O)C2CCC2)C1 (centres undefined)	-2.0	10.4µM*	?	?	-0.3%	1.4
COc1ccc(C2Cc3ccccc3C(=O)O2)cc1 (centres undefined)	+	25.7%	22.3%	-13.2%	27.5%	19.3
O=C(Nc1ccccc1C(F)(F)F)N1CCN(c2ccccn2)CC1	8.9	13.3%	13.0%	39.2%[5.75 µM]	4.9%	-3.7
Cn1nccc1NC(=O)Nc1cccc(Cl)c1Cl	6.4	34.6%	-14.7%	32.3%	-0.9%	6.6
CC1(C)Cc2c(sc3c2c(=N)n(Cc2ccco2)c(=O)n3Cc2ccc(F)cc2)CO1	-7.4	?	?	?	-14.1%	1.2
COC(=O)c1ccc(C(=O)OC)c(NC(=O)CN(c2ccccc2)S(=O)(=O)N(C)C)c1	-4.3	?	-6.9%	0.0%	4.6%	-0.3
CCOC(=O)C1(CC2CCCCO2)CCN(Cc2nccn2-c2cccc(C)c2)CC1 (centres undefined)	-10.1	?	-29.1%	0.0%	31.1%	-2.6
Cc1cc(=O)oc2cc(NC(=O)C(C)N3C(=O)C4CCCCC4C3=O)ccc12 (centres undefined)	/	-5.0%	20.5%	-24.7%	2.8%	/
COc1ccc(CCNC(=O)COC(=O)c2ccc(C)s2)cc1	/	-21.1%	-14.4%	-12.4%	-12.9%	/
COc1ccc(OC)c(CN2C(=O)CN(S(C)(=O)=O)CC2(C)C(=O)NC(C)C)c1 (centres undefined)	/	/	/	/	10.0%	/
SMILES	Shiga toxin inh	Pf growth 48h	HCV inh	Pf growth 96h	AMA1 RON2 block	Cycloheximide cs
COc1cccc(-c2ccc(NC(=O)C3CCCN(Cc4cnn(C)c4C)C3)cc2)c1 (centres undefined)	16.8	-26.4%	?	19.5%	0.6%	3.8
CN(C)c1ccc(C(=O)C(=O)c2ccccc2)cc1	66.7*	52.4%	-7.1%	?	-9.8%	48.7*
CC1(C)Cc2c(C#N)c(N3CCN(C(=O)c4ccco4)CC3)nc(Cc3ccccc3)c2CO1	-17.3	1.65µM*	-15.4%	4.6%[5.75 µM]	-17.6%	-6.5
COc1cc(NC(C)CCCN)c2ncccc2c1 (centres undefined)	/	0.415µM*	?	0.329µM*	28.0%	/
COc1ccccc1NC(=O)CSc1nc2sc(C)c(C)c2c(=O)n1C	-8.6	-1.4%	10µM*	?	9.1%	-6.0
Cc1ccc(NC(=O)N2CCCN(Cc3ccc(F)cc3)C2)cc1C	20.4	13.1µM*	?	?	-5.8%	1.0
COc1cc(O)c(C(CC(=O)N2CCN(c3ccccc3)CC2)c2ccc(N(C)C)cc2)c(OC)c1 (centres undefined)	-17.0	?	?	11.7µM*	?	-3.5
Cc1[nH]nc(-c2ccc(O)c(C)c2O)c1-c1cnn(-c2ccccc2)c1	-7.7	-11.8%	3.98µM*	/	14.7%	-4.4
Cc1cc(C(C)(C)C)ccc1OCCn1ccnc1	-7.4	/	?	?	-22.2%	-3.0
COc1ccc(OC)c(-n2c(CNC3CCN(Cc4ccccc4)CC3)nc3ccccc3c2=O)c1	-14.6	/	-0.9%	11.7µM*	1.9%	-5.4
NC(=S)N/N=C/c1coc2c(ccc3ccccc32)c1=O	32.7	51.7%	3.6%	51.3%	18.4%	23.9*
CCOC(=O)c1nnn(-c2nonc2-n2cccc2)c1CN1CCC(C)CC1	-5.0	?	-22.8%	22.7%	11.0%	9.2
O=C1CC2(CCCC2)Oc2ccccc21	/	/	50.1%	/	31.1%	/
COc1ccc(S(=O)(=O)N2CCOCC2)cc1NC(=O)COC(=O)c1[nH]c(C)c(C(C)=O)c1C	/	/	?	/	2.8%	/
CCOC(=O)C1=C(CSc2nc3c(cc2C#N)CN(C)CC3)OC(N)=C(C#N)C1c1ccncc1 (centres undefined)	4.8	-10.5%	13.6%	?	1.0%	-1.2
Cc1cccc(C(=O)Nc2cc(S(=O)(=O)N3CCOCC3)ccc2N2CCCC2)c1	/	?	?	?	17.3%	/
Cc1ccc2c(c1)-c1nc3ccccc3cc1C2=NC1CCCCC1	85.4*	130.0%	?	52.6%	-8.5%	55.2*
Cc1ccc(S(=O)(=O)N(C)C[C@H]2OCc3cn(nn3)CCCC(=O)N([C@H](C)CO)C[C@@H]2C)cc1	/	/	/	/	-2.7%	/
CCOC(=O)CC/C(=N\NC(N)=O)c1ccc(OC)c(Cl)c1	/	36.6%	20.3%	55.8%	5.5%	/
COCCN(Cc1ccccc1)C(=O)c1cc(-c2ccc(OC)c(OC)c2)nc2ccccc12	-1.7	9.28µM*	?	?	5.7%	3.7
Cn1cccc1Cc1nnc(SCC(=O)NCc2ccccc2)n1-c1ccc(F)cc1	-26.3	/	2.7%	?	4.9%	-3.5
